Measurements as given in PubChem BioAssay (NCI).
The panel holds about 83,000 compounds, 20% with a hit somewhere; the sample as a whole holds those more often.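 Cell lines were cultured in 96-well plates, exposed to a single compound concentration, and assessed for percent growth 48 hours later.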 Active and inactive are the calls of the source. Rule for the calls: active = growth percent below 10; inactive = the rest.

Assays:
Assay in all cases: NCI-60 one-dose screen, 48 h (100 = growth as untreated, 0 = no growth, -100 = all killed)
RPMI-8226 leukemia = details: 10 µM
OVCAR-8 ovarian = details: 10 µM
OVCAR-5 ovarian = details: 10 µM
OVCAR-4 ovarian = details: 10 µM
SK-OV-3 ovarian = details: 10 µM
IGROV1 ovarian = details: 10 µM
OVCAR-3 ovarian = details: 10 µM
HS 578T breast = details: 10 µM
NCI/ADR-RES ovarian = details: 10 µM
BT-549 breast = details: 10 µM
MDA-MB-435 melanoma = details: 10 µM
SW-620 colon = details: 10 µM
MCF7 breast = details: 10 µM unless noted
HCT-116 colon = details: 10 µM
HCC-2998 colon = details: 10 µM
KM12 colon = details: 10 µM
T-47D breast = details: 10 µM

Measured: growth

O=[N+]([O-])c1ccc(-c2noc(-c3cccs3)n2)cc1
inactive: RPMI-8226 leukemia 96.5% | OVCAR-8 ovarian 86.6% | OVCAR-5 ovarian 98.5% | OVCAR-4 ovarian 71.6% | SK-OV-3 ovarian 95.2% | IGROV1 ovarian 96% | OVCAR-3 ovarian 106% | HS 578T breast 60.3% | NCI/ADR-RES ovarian 82.4% | BT-549 breast 78.3% | MDA-MB-435 melanoma 94.2% | SW-620 colon 90.4% | MCF7 breast 63.2% | HCT-116 colon 47.5% | HCC-2998 colon 99.9% | KM12 colon 88.5%

COC(=O)c1cc(-c2ccc(Cl)c(Cl)c2)[nH]c(=O)c1C#N
inactive: RPMI-8226 leukemia 112% | OVCAR-8 ovarian 101% | OVCAR-5 ovarian 99.2% | OVCAR-4 ovarian 103% | SK-OV-3 ovarian 103% | IGROV1 ovarian 110% | OVCAR-3 ovarian 116% | HS 578T breast 74.9% | NCI/ADR-RES ovarian 105% | BT-549 breast 104% | MDA-MB-435 melanoma 104% | SW-620 colon 99.1% | MCF7 breast 89.1% | HCT-116 colon 97.2% | HCC-2998 colon 117% | KM12 colon 109%

O=C(Cc1nc2ccc([N+](=O)[O-])cc2nc1CC(=O)c1cccnc1)c1cccnc1
active: HS 578T breast 7.13% | BT-549 breast 8.87%
inactive: RPMI-8226 leukemia 94.5% | OVCAR-8 ovarian 31.2% | OVCAR-5 ovarian 101% | OVCAR-4 ovarian 57.7% | SK-OV-3 ovarian 47.9% | IGROV1 ovarian 73.9% | OVCAR-3 ovarian 65.1% | NCI/ADR-RES ovarian 30.4% | MDA-MB-435 melanoma 89.8% | SW-620 colon 81.3% | MCF7 breast 47.4% | HCT-116 colon 50.5% | HCC-2998 colon 96.2% | KM12 colon 63.1%

COc1ccc(C2(O)CCCCC2)cc1
inactive: RPMI-8226 leukemia 95.6% | OVCAR-8 ovarian 107% | OVCAR-5 ovarian 111% | OVCAR-4 ovarian 112% | SK-OV-3 ovarian 107% | IGROV1 ovarian 111% | OVCAR-3 ovarian 116% | HS 578T breast 93.5% | NCI/ADR-RES ovarian 104% | T-47D breast 98.2% | MDA-MB-435 melanoma 107% | SW-620 colon 102% | MCF7 breast 102% | HCT-116 colon 99.1% | HCC-2998 colon 104% | KM12 colon 107%

O=C1NC(=O)C2C(=O)NC(=O)C1C21CCc2ccccc21 (stereo not given)
inactive: RPMI-8226 leukemia 115% | OVCAR-8 ovarian 103% | OVCAR-5 ovarian 110% | OVCAR-4 ovarian 105% | SK-OV-3 ovarian 116% | IGROV1 ovarian 109% | OVCAR-3 ovarian 115% | HS 578T breast 89% | NCI/ADR-RES ovarian 100% | BT-549 breast 106% | MDA-MB-435 melanoma 112% | SW-620 colon 101% | MCF7 breast 93.1% | HCT-116 colon 96.7% | HCC-2998 colon 115% | KM12 colon 105%

Cc1cc2nc(CC(=O)c3ccccc3)c(=O)[nH]c2cc1C
inactive: RPMI-8226 leukemia 103% | OVCAR-8 ovarian 94.7% | OVCAR-5 ovarian 116% | OVCAR-4 ovarian 102% | SK-OV-3 ovarian 102% | IGROV1 ovarian 91.9% | OVCAR-3 ovarian 109% | HS 578T breast 73.8% | NCI/ADR-RES ovarian 94.6% | BT-549 breast 89.6% | MDA-MB-435 melanoma 106% | SW-620 colon 94.3% | MCF7 breast 78.1% | HCT-116 colon 80.3% | HCC-2998 colon 110% | KM12 colon 100%

Cc1cc(=O)cc(C)n1-c1ccccc1
inactive: RPMI-8226 leukemia 97.6% | OVCAR-8 ovarian 109% | OVCAR-5 ovarian 98.3% | OVCAR-4 ovarian 100% | SK-OV-3 ovarian 94.7% | IGROV1 ovarian 114% | OVCAR-3 ovarian 120% | HS 578T breast 113% | NCI/ADR-RES ovarian 98.9% | T-47D breast 91.7% | MDA-MB-435 melanoma 110% | SW-620 colon 107% | MCF7 breast 94.4% | HCT-116 colon 98.4% | HCC-2998 colon 107% | KM12 colon 104%

C=C[Si](OC(C)=O)(OC(C)=O)OC(C)=O
inactive: RPMI-8226 leukemia 95.9% | OVCAR-8 ovarian 109% | OVCAR-5 ovarian 115% | OVCAR-4 ovarian 110% | SK-OV-3 ovarian 96.7% | IGROV1 ovarian 97.2% | OVCAR-3 ovarian 108% | HS 578T breast 107% | NCI/ADR-RES ovarian 104% | T-47D breast 93.6% | BT-549 breast 95.9% | MDA-MB-435 melanoma 99.6% | MCF7 breast 92.9% | HCT-116 colon 100% | HCC-2998 colon 103% | KM12 colon 104%

Cc1ccc(/C=C2\SC(=S)N(c3ccc(F)cc3)C2=O)o1
inactive: RPMI-8226 leukemia 86.4% | OVCAR-5 ovarian 102% | OVCAR-4 ovarian 13.6% | SK-OV-3 ovarian 92.2% | IGROV1 ovarian 90.7% | OVCAR-3 ovarian 79.1% | HS 578T breast 52.2% | NCI/ADR-RES ovarian 73% | BT-549 breast 112% | MDA-MB-435 melanoma 77.4% | SW-620 colon 93.3% | MCF7 breast 71.1% | HCT-116 colon 64.5% | HCC-2998 colon 118% | KM12 colon 78.2%
active: OVCAR-8 ovarian 0%

COc1ccc(C2OC(N)=C(O)C2=O)cc1OC (stereo not given)
inactive: RPMI-8226 leukemia 104% | OVCAR-8 ovarian 105% | OVCAR-5 ovarian 96.7% | OVCAR-4 ovarian 103% | SK-OV-3 ovarian 99.5% | IGROV1 ovarian 106% | OVCAR-3 ovarian 114% | HS 578T breast 70.1% | NCI/ADR-RES ovarian 103% | BT-549 breast 102% | MDA-MB-435 melanoma 110% | MCF7 breast 93.8% | HCT-116 colon 99.7% | HCC-2998 colon 107% | KM12 colon 109%

Cc1ccc(C)n1-c1ccsc1C(=O)NNC(=O)CCl
inactive: RPMI-8226 leukemia 84.4% | OVCAR-8 ovarian 106% | OVCAR-5 ovarian 111% | OVCAR-4 ovarian 93.5% | SK-OV-3 ovarian 95.2% | IGROV1 ovarian 103% | OVCAR-3 ovarian 93.2% | HS 578T breast 92.7% | NCI/ADR-RES ovarian 98.5% | MDA-MB-435 melanoma 92.1% | SW-620 colon 108% | MCF7 breast 78.4% | HCT-116 colon 78% | HCC-2998 colon 116% | KM12 colon 104%

CC1(C)S(=O)(=O)OCCOS1(=O)=O
inactive: RPMI-8226 leukemia 104% | OVCAR-8 ovarian 99.2% | OVCAR-5 ovarian 110% | OVCAR-4 ovarian 102% | SK-OV-3 ovarian 111% | IGROV1 ovarian 108% | OVCAR-3 ovarian 110% | HS 578T breast 106% | NCI/ADR-RES ovarian 103% | BT-549 breast 100% | MDA-MB-435 melanoma 103% | SW-620 colon 101% | MCF7 breast 97.1% | HCT-116 colon 94.6% | HCC-2998 colon 113% | KM12 colon 106%
